# The sample as a whole holds a higher share of the strongest signals than the screen did.
# Test system: Man(b1-4)GlcNAc
# Test: glycan array binding signal (z-score within array); higher = stronger binding
# Details: glycan notation: IUPAC condensed, linker removed
# Method in brief: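 The binding signal is a Z-score computed within each array. Data were drawn from 3228 arrays in the Consortium for Functional Glycomics database, restricted to those with a known protein sequence. Scores were averaged over arrays of the same protein sequence at different concentrations or buffers, and over linkers, and negative values can be taken as non-binding.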
# Aggrecan (Rattus norvegicus), NP_071526, sequence (chain, as listed by the source): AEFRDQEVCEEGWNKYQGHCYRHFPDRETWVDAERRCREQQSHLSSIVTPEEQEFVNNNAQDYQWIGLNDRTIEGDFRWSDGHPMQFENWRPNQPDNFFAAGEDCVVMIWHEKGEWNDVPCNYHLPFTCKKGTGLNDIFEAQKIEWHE
# PILRb (Mus musculus), Q2YSF2, sequence (Q2YSF2 entry or part of it): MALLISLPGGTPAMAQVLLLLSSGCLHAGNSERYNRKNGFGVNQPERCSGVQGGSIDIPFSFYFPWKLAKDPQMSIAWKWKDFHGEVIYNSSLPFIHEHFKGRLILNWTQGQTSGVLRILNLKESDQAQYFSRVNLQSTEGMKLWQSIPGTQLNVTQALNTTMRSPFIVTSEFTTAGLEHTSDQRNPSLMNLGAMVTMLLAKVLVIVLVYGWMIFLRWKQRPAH
# wLAT-1A (Homo sapiens), Q01650, sequence (Q01650 whole entry): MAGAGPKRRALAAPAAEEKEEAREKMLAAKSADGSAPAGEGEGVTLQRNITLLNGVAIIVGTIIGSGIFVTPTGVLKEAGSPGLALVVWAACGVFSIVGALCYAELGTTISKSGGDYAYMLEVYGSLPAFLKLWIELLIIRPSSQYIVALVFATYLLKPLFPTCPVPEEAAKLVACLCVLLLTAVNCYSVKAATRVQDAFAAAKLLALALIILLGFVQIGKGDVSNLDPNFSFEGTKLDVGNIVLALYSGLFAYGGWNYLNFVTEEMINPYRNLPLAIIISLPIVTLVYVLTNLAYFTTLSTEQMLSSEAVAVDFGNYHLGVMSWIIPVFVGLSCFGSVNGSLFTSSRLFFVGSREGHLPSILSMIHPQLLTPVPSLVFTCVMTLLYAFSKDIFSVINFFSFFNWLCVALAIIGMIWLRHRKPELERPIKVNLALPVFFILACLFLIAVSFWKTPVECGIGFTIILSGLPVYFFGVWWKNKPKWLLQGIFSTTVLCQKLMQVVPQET
row,Substance,glycan array binding signal (z-score)
1,"Aggrecan (Rattus norvegicus), NP_071526",-0.071
2,"PILRb (Mus musculus), Q2YSF2",-0.166
3,"wLAT-1A (Homo sapiens), Q01650",0.584

# From the supplement of paper PMC8728848
